Measurements from PubChem BioAssay (NCI).
This is part of a sample that, as a whole, favours compounds with a hit. Of some 83,000 tested, about 20% had one in any assay.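 Interpretation: 100, growth as untreated; towards 0, rising growth inhibition; 0, no net growth; 0 to -100, cell death. Compounds scoring below 10 were considered active.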 Unmarked numbers belong to inactive results. Calls of active or inactive are those of the source.

Tested on: HL-60(TB) leukemia
Assay: NCI-60 one-dose screen, 48 h (100 = growth as untreated, 0 = no growth, -100 = all killed)
Settings: 10 µM unless noted

Structure (SMILES)	growth
COC1CC(C)C(OC)c2cc(O)cc(c2O)NC(=O)/C(C)=C/C=C\C(C)C(OC(N)=O)/C(C)=C\C(C)C1OC (stereo not given)	-51.6% (active)
N#Cc1c(-c2ccc(Cl)cc2)nc(NN2C(=O)c3ccccc3C2=O)nc1N1CCOCC1	99.8%
O=CN1N=C(c2ccc(F)cc2)CC1c1cccc(Nc2ccnc3cc(C(F)(F)F)ccc23)c1 (stereo not given)	8.69% (active)
Nc1c(C(=O)Nc2cccc3cnccc23)sc2nc3c(cc12)C(=O)CCC3	60.2%
O=C(/C=C/c1ccc(Oc2ccc(Br)cc2)cc1)c1ccc(Br)cc1	88%
CCOC(=O)c1c(NC(=S)Nc2ccc([N+](=O)[O-])cc2)sc2c1CCCCC2	70.5%
COc1cc(OC)c(C(=O)/C=C/c2ccc(C#N)cc2)c(OC)c1	-7.85% (active)
O=C/C=C/c1ccc([N+](=O)[O-])cc1	106%
Nc1nccc(=S)[nH]1	79.9%
O=C(Nc1cccc(-n2cc(-c3ccncc3)c(-c3cc(O)cc(Cl)c3)n2)c1)c1ccc(N2CCOCC2)c(C(F)(F)F)c1	-46.4% (active)
COC(=O)c1nc(-c2ccccc2)oc1S(=O)(=O)N1CCN(c2ccc(OC)cc2)CC1	21.8%
CC1=C(C(=O)c2ccccc2)C(c2ccc3c(c2)OCO3)NC(=S)N1 (stereo not given)	2.6% (active)
COc1cc(/C=C2\CCCC3=C2N=C2SC(C)=CN2C3c2cc(OC)c(OC)c(OC)c2)cc(OC)c1OC (stereo not given)	-11.9% (active)
CCOc1cccc(/C=N/NC(=O)c2ccc(Nc3ccnc(C(F)(F)F)c3)cc2)c1O	37.7%
CCC(=O)NC1=C(Cl)C(=O)C(NC(=O)CC)=C(Cl)C1=O	-51.1% (active)
Clc1ccc(C2=NN=C3C(Cc4ccccc4)=Nc4ccccc4N3C2)cc1	25.2%
COc1cc(/C=C\C(C)=N\Nc2ccccc2)ccc1O	3.74% (active)
CC1(C)CCCC2=C1C(=O)N(SC(Cl)(Cl)Cl)C2=O	76.1%
CC(C)(C)c1cc(-n2c(-c3ccc(Cl)cc3)nc3cc(C(=O)Nc4ccc(Cl)cc4)ccc32)n[nH]1	51.3%
COc1ccc2c(c1)C(=Nc1cc(OC)c(OC)c(OC)c1)C(=O)N2	96.1%

Structure (SMILES)	growth
CCN(CC)S(=O)(=O)c1ccc(NC(=O)CSc2nnc(C)n2-c2ccccc2)cc1	132%
O=C(Nc1ccccc1O)c1ccc(NS(=O)(=O)c2cccc3cccnc23)cc1	-12.2% (active)
O=c1cc(Cl)nc2ccccn12	92.9%
CCN(CC)CCOC(=O)c1ccc(NC(=O)Nc2cccc(Cl)c2)cc1	103%
C1=CN2CC(c3ccccc3)=NNC2c2ccccc21 (stereo not given)	81.6%
C=C1C(=O)O[C@H]2[C@H]1CC/C(Cn1cc(-c3ccc(OC)cc3)nn1)=C\CC[C@@]1(C)O[C@@H]21	-35.2% (active)
O=C1NCC(c2cc3ccccc3[nH]c2=O)Nc2ccccc21 (stereo not given)	95.7%
COc1cc(C(=O)/C=C/c2cc(-c3cc(OC)c(OC)c(OC)c3)n[nH]2)cc(OC)c1OC	0.291% (active)
COc1ccc(/C=C2\N=C(c3cccnc3)N(c3ccccc3)NC2=O)cc1	95%
CCOC(=O)c1nn(C2CCCCO2)c2ccc(NS(=O)(=O)c3ccc(C)cc3)cc12 (stereo not given)	97.6%
C1Cc2onc(-c3noc4c3CCC4)c2C1	103%
NS(=O)(=O)c1ccc(C(=O)N/N=C(\CS(=O)(=O)c2ccccc2)c2cc3cc(Br)ccc3o2)cc1	115%
CCOC(=O)c1ccc(NC(C)=O)o1	80.6%
C/C=C(/C)C(=O)OC1C=C(CO)C(=O)C(OC(=O)C(C)(O)C(C)Cl)C1C(C)C (stereo not given)	-25.3% (active)
O=[N+]([O-])c1ccc(N=Nc2ccccc2)cc1	67.1%
Cc1[nH]c(-c2nc3ccccc3[nH]2)c(C)c1C(=O)NNc1ccc(Cl)cc1	103%
COc1cc2c(cc1OC)C(Sc1ccc(Cl)cc1)c1c(nc(N)c(C#N)c1N)O2 (stereo not given)	-25.1% (active)
CC(C)(C)n1cc(-c2ccnc(NCCNS(=O)(=O)c3cccc4ccccc34)c2)c(-c2cccc(O)c2)n1	71%
O=C(Nc1ccc(Cl)cc1F)c1cc(Br)ccc1O	-39.8% (active)
O=[N+]([O-])c1cc([N+](=O)[O-])c(C(F)(F)F)cc1NN=C(c1ccc(O)cc1)c1ccc(O)cc1	103%
